Experimental data reported in PubChem BioAssay (NCI).
Compounds without any hit were thinned out: in the full panel of roughly 79,000, 15% have a hit. Values without a mark were called inactive. The source made the active and inactive calls. No stated cut-off is given here; in the data, active means growth inhibition above about 70%; inactive means the rest. Where a SMILES comes first, the peptide text is derived from it. [ ]: non-standard residue; d: D form. Ac5c = NC1(C(=O)O)CCCC1

Tests used:
[1] = NCI Yeast Anticancer Drug Screen. Data for the rad50 strain (AID 155);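 further: 0% = growth of vehicle-only cultures of the same strain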; details: S. cerevisiae rad50 strain growth inhibition; at 50.0 µM; stronger effect = higher value
Procedure, shortened: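 Yeast carrying a defined DNA repair defect were exposed to test compounds, and growth was compared with vehicle-treated controls to give percent inhibition.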

[2] = NCI Yeast Anticancer Drug Screen. Data for the mec2-1 strain (AID 157); details: S. cerevisiae mec2-1 strain, at 50.0 µM, stronger effect = higher value
Procedure, shortened: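 Using mec2-1 yeast: add compound, measure growth, express inhibition versus vehicle-treated cultures.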

[3] = NCI Yeast Anticancer Drug Screen. Data for the sgs1 mgt1 strain (AID 161);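 further: 0% = growth of cultures given vehicle only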; details: S. cerevisiae sgs1 mgt1 strain, at 50.0 µM, stronger effect = higher value
Procedure, shortened: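 Growth of a repair-deficient yeast mutant was monitored after compound treatment and expressed as inhibition relative to vehicle-treated cultures.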

[4] = NCI Yeast Anticancer Drug Screen. Data for the cln2 rad14 strain (AID 165);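 further: 0% = growth equal to vehicle treated cultures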; details: S. cerevisiae cln2 rad14 strain, at 50.0 µM, stronger effect = higher value
Procedure, shortened: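 Yeast strain cln2 rad14, bearing defects in cell cycle control and DNA repair, serves as the test system; values reflect growth inhibition compared with vehicle.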

[5] = NCI Yeast Anticancer Drug Screen. Data for the bub3 strain (AID 167); details: S. cerevisiae bub3 mutant strain, at 50.0 µM, stronger effect = higher value
Procedure, shortened: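 Compounds were applied to a genetically altered yeast strain carrying a cell-cycle control defect. Growth inhibition was scored against vehicle-treated controls.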

[6] = NCI Yeast Anticancer Drug Screen. Data for the mlh1 rad18 strain (AID 175); details: S. cerevisiae mlh1 rad18 strain growth inhibition; at 50.0 µM; stronger effect = higher value
Procedure, shortened: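 Steps: expose repair-defective yeast to compound; measure growth; express inhibition against vehicle-treated controls.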

Compound | growth inhibition [1] | growth inhibition [2] | growth inhibition [3] | growth inhibition [4] | growth inhibition [5] | growth inhibition [6]
CCCCOC(=O)NC(=O)c1cc2cccc(OC)c2oc1=O | 17.1% | 21.6% | 14.4% | 14.3% | 14.8% | 10.2%
COC(=O)C1(NC(=O)C(C)NC(=O)C(CCCCN)NC(=O)C(CC(C)C)NC(C)=O)CCCC1 (stereo unspecified) (Ac-LKA[Ac5c]-OMe; configuration not given here) | 3.1% | 4.7% | 13.8% | -6.25% | -7.8% | 8.05%
CCCCCOC(C)(OCCCCC)OCCCCC | 7% | 13.6% | -4.2% | 2.8% | 9.6% | 7.5%
COc1ccc(CN2CCCN(Cc3ccc(OC)cc3OC)C2c2ccccc2)c(OC)c1 | 19.6% | 6.9% | 8.05% | 17.9% | -4.6% | 14.8%
CC(=O)OCCOCN1C(=O)CC(=O)NC1=O | -10.2% | -10.6% | -4.5% | -5.45% | -22.3% | -30.2%
CCOC(=O)C1=C(C)NC(=O)NC1c1ccc(N(C)C)cc1 (stereo unspecified) | 22.8% | -4.05% | 23.2% | 21.6% | 30.6% | 29.1%
O=C(SCSC(=O)c1ccccc1)c1ccccc1 | -11.3% | 10.9% | -4.75% | -18.5% | 32.8% | 2%
CCCC(F)C(=O)OCC (stereo unspecified) | 11.5% | -6.35% | 5.4% | -9.35% | 10% | 0.3%
O=C1c2cc(Cl)ccc2-c2cc(Cl)c(Cl)cc21 | -0.8% | -2.05% | 10.4% | -29.9% | -3.45% | 26.6%
Clc1ccc2ccc3ccc(Cl)nc3c2n1 | 18.5% | 20.4% | 26.4% | -18.5% | 8.5% | 9.95%
Nc1c2cc3c(cc2c[n+]2ccc4ccccc4c12)OCO3 | 38.9% | 44% | 32.6% | 19.9% | 43.9% | 54.5%
OCC(O)COc1cccc2cccnc12 (stereo unspecified) | 4.75% | -15% | 0.4% | -26.1% | 11.2% | 8.3%
Nc1nc(=O)n(CCCCCCc2ccccc2)cc1-c1ccc(Cl)c(Cl)c1 | -4.75% | -8.95% | 8% | 83.7% (active) | 3.65% | 0.45%
O=C(CCc1ccc(O)c(O)c1)NCCc1cc(O)cc(OCc2ccccc2)c1 | 9.45% | -6.65% | -10.6% | -19.1% | -44.3% | -73.5%
CSc1cnn(-c2ccccc2)[n+]1[O-] | 3.8% | -1.3% | -7.15% | -42.5% | -1.75% | -0.85%
CC1=C(C(c2ccccc2)c2ccccc2)C(=O)c2ccccc2C1=O | -3.35% | -6.5% | 1.45% | 1.5% | -31.8% | -0.7%
COc1ccc2cc(C(C)C(=O)N3C(=O)OCC3(C)C)ccc2c1 (stereo unspecified) | 19.4% | -11.3% | 30.4% | -13.7% | -8.75% | 9.95%
COc1ccc(/C(=N\NC(=O)NN)C(c2ccc(OC)cc2)C2(O)C(=O)Nc3c(Cl)cc(Cl)cc32)cc1 (stereo unspecified) | 6.2% | -7.75% | -57% | -16.8% | 8.6% | -10.2%
CC1(Br)CP(=O)(c2ccccc2)CC1Br (stereo unspecified) | -9.2% | -11.9% | 9.5% | -24.4% | 21.1% | -6%
OCC1=C(CO)CC=CC1 | -21% | 10% | 2.2% | 1.5% | -3.05% | 28.6%
N#CC(C(N)=O)C(CC(=O)c1ccccc1)c1ccccc1 (stereo unspecified) | -7.65% | -3.1% | 13.3% | 15.9% | 19.2% | -2.05%

Compound | growth inhibition [1] | growth inhibition [2] | growth inhibition [3] | growth inhibition [4] | growth inhibition [5] | growth inhibition [6]
CCC(=O)OC(OC(=O)CC)c1ccc2c(c1)OCO2 | -4.6% | 0.7% | 4.45% | -18.9% | 7.75% | -1%
Nc1nc(-c2cc(Br)ccc2N=NN2CCOCC2)nc2ccc(Br)cc12 | 98.8% (active) | 99.1% (active) | 99.3% (active) | 98.8% (active) | 99% (active) | 99% (active)
Cc1cc(-c2ccccc2)n(C(C(=O)c2ccccc2)c2ccccc2)n1 (stereo unspecified) | 13.8% | -10.4% | -0.15% | -5.6% | -26.7% | -15.2%
O=C(OCCOc1ccc(Cl)cc1Cl)c1ccccc1O | -2.4% | -17.4% | -1.85% | -12.8% | 11.6% | 0.3%
CCCCCCCCCCCCCCCCCC(=O)OCC1OC(OC)C(NC(=O)N(CCCl)N=O)C(O)C1O (stereo unspecified) | 16.3% | -6.85% | -4.8% | 13.7% | 21.4% | 9.15%
CCOC(=O)/C(=N/O)c1ccccn1 | 0.4% | -8.65% | -4.35% | 16.2% | -5.35% | -3.8%
CCOC(=O)C(NC(C)=O)C(O)c1ccccc1 (stereo unspecified) | -8.85% | -16.2% | -2% | -24.6% | -37.4% | -9.95%
COc1cc(OC)cc(Oc2nc3ccc(C(F)(F)F)cc3nc2-c2ccccc2)c1 | -33.1% | -44.8% | -7.85% | -28.3% | -27.4% | -14.3%
O=C1CCCC2(c3ccc([N+](=O)[O-])cc3)C1C1C(=O)CCCC12c1ccc([N+](=O)[O-])cc1 (stereo unspecified) | 44% | -0.6% | 14.2% | 12.6% | 5.4% | 5.5%
CC(=S)NNC(=O)c1ccncc1 | -14.1% | 6.05% | -8.2% | -1.15% | -20.1% | -14.9%
CCCC(=O)OCc1ccc(Cl)c(Cl)c1 | 21.6% | 16% | 9.45% | 8% | 9.15% | -3.85%
CCOC(=O)C1/C(=C\O)C(=O)c2cc(OC)c(OC)cc2C1c1ccc(OC)c(OC)c1 (stereo unspecified) | -0.5% | 0.9% | 20.6% | 8.35% | -5.95% | 21.9%
c1ccc(-c2cc(-c3ccncc3)c(-c3ccccc3)nn2)cc1 | 7.85% | 7.8% | 24% | 22% | -1.1% | 36.4%
COc1ccc(C)cc1NC(=S)NC(=O)C(C)Oc1ccccc1 (stereo unspecified) | 11.8% | 46.5% | 59.5% | -27% | 28.6% | 32.9%
Cc1c(CCC(C)C)oc2cc3oc(CCC(C)C)c(C)c3cc12 | 21.7% | 2.2% | 2% | -4.8% | 6.3% | 18.5%
CN(CC(C)(C)C=O)C(=O)c1ccccc1 | 8.05% | -5.45% | -10% | -8.3% | -19.1% | -1%
COc1ccc(OC)c(CCCCC(N)=O)c1 | -19.8% | -8.2% | 7.3% | 1.4% | 0.5% | -9.55%
CCCCSc1n[nH]c(=O)nc1N | -5.5% | -7.95% | -3.1% | -11.3% | -11.6% | 3.9%
Cc1ccccc1S(=O)(=O)NC1c2ccccc2Oc2ccccc21 | -9.85% | -3.7% | -5.3% | -12.1% | 2.5% | -7.9%
CCOC(=O)c1ccc(NCCCNc2ccc(C(=O)OCC)cc2)cc1 | -8.05% | 13.8% | 1.45% | 0.35% | 4.7% | 9.5%
